Measurements published in PubChem BioAssay AID1259416 (Broad Institute, 2018).
Where “and” joins values, the source holds several entries; their conditions need not be identical. Equal entries are not always repeated. Out of some 69,000 compounds screened, about 2,600 (3.8%) were called active. The sample as a whole holds a higher share of actives than the screen did. Unmarked numbers belong to inactive results. Cut-off read from the data, not from the text of the source: active = activity change below about -70% (passing the limit was not always enough); inconclusive = no clear call, values can overlap the other calls.

Assay: inhibitors of Toxoplasma growth in IFN-γ-primed hosts – cell-based, primary screen (AID 1259416);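 note: host cells are HeLa cells infected with Toxoplasma gondii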
Settings: Toxoplasma gondii growth in IFN-gamma-treated host cells; active compounds read low; concentration not given here

| Compound | activity change, negative = inhibition |
| --- | --- |
| Cc1nc(-c2cccnc2)sc1C(=O)N(CCN(C)C)Cc1ccc2c(c1)OCO2 | -47.1% |
| COc1ccc(OC)c(C(=O)c2ccc(Cl)cc2)c1 | 36.6% |
| Cc1nc(OCC(=O)Nc2cccc(Cl)c2)c2ccccc2n1 | -0.194% |
| COc1ccc2c3c(n(C)c2c1)[C@@H](CO)N(C)CC31CN(S(=O)(=O)c2cccs2)C1 | 36% |
| CC[C@]1(O)CC2CN(CCc3c([nH]c4ccccc34)[C@@](C(=O)OC)(c3cc4c(cc3OC)N(C=O)[C@H]3[C@@](O)(C(=O)OC)[C@H](OC(C)=O)[C@]5(CC)C=CCN6CC[C@]43[C@@H]65)C2)C1 (some centres not stated) | -82.9% (active) and -87.1% (active) |
| Cc1cc(C)c2c(-n3cccc3)c(C(=O)c3ccc(Cl)cc3)sc2n1 | -91.8% (active) |
| C#C[C@]1(O)CC[C@H]2[C@@H]3CCC4=CC(=O)CC[C@@H]4C3CC[C@@]21CC (some centres not stated) | -83.8% (active) |
| Cc1cccc(C2c3[nH]c4ccccc4c3CCN2C(=O)c2ccccc2C)c1 (configuration not stated) | -84.7% (active) |
| Cc1cccc(C)c1-c1c(-c2ccccc2)ncn1CCCCN | -13.6% |
| CCC(=O)N1Cc2cc(C(=O)NCc3cccc(F)c3)nc(-c3cccc(C4=CCCC4)c3)c2[C@H]1CCO | -51.7% |
| Cc1cccc(-c2nc(C)c(CCNC(=O)C(=O)Nc3cccc(Cl)c3)s2)c1 | -6.82% |
| C=CCn1c(SCc2ccc(C(=O)NCCO)cc2)nc2ccccc2c1=O | -34.4% |
| CCCCc1ncc(CN2CCN(c3ccccc3OC)CC2C)[nH]1 (configuration not stated) | -2.06% |
| C=CCOCC1c2c(ncn2C(C)C)CCN1C(=O)CC (configuration not stated) | -6.91% |
| CCCCCCCCCc1ccc(OCCOCCOCCOCCOCCOCCOCCOCCOCCO)cc1 | -80.7% (active) |
| CN(C)C1CCN(C(=O)c2ccnn2-c2ccc3ccc(-c4ccccc4)cn23)CC1 | -101% (active) |
| CN1Cc2ccccc2CC2(CCN(Cc3ccsc3)CC2)C1=O | 0.416% |
| COc1ccc(-c2nc(Cn3nnc(C(=O)Nc4ccccc4C)c3C)c(C)o2)c(OC)c1 | 32.4% |
| Cc1ccsc1C(=O)N1CCC2(C1)CN(c1cccc(F)c1)C(=O)CN2C (configuration not stated) | -102% (active) |
| COc1ccc(OC)c(CNC(=O)Cn2ncc3c(N4CCCC4)ncnc32)c1 | 7.89% |
| O=C1N[C@H](c2ccccc2)COCc2cn(nn2)CC[C@H]1Cc1cccc(Cl)c1 | -2.88% |

| Compound | activity change, negative = inhibition |
| --- | --- |
| Cc1nc(C)n(CCC(=O)N2CCN(S(=O)(=O)c3ccccc3)CC2)n1 | 55.6% |
| CC(C)(C)c1ccc(Oc2ccc(NC(=O)Cc3cccs3)cn2)cc1 | -76.9% (active) |
| CCCCc1ccc(S(N)(=O)=O)cc1 | -51.9% |
| Cc1ccc(C(=O)Nc2ccc(-c3nc(-c4ccc(C)cc4)co3)cc2)cc1 | 42.6% |
| Cc1cccc(OC2CCN(C(=O)c3ccc(OCc4nonc4C)cc3)CC2)c1 | -46.1% |
| COc1ncc(-c2cccc(C(C)N3CCCC3)c2)c(OC)n1 (configuration not stated) | -10.7% |
| CCOc1ccccc1NC(=O)C(=O)NCCc1csc(-c2cccc(F)c2)n1 | -13.3% |
| N#Cc1cccc(-c2ccc3c(c2)[C@H]2[C@H](CCN2S(=O)(=O)c2ccc(F)cc2)[C@@H](CO)N3)c1 | -42.4% |
| O=C(Nc1ccc(OCc2ccccc2)cc1)OCC1CN(Cc2ccccc2)CCO1 (configuration not stated) | -88.7% (active) |
| COCc1ncc(CN2CCC(Cc3cccc(C(=O)O)c3)C2)cn1 (configuration not stated) | 3.4% |
| Cc1nc(C)c(S(=O)(=O)NC(CCN2CCOCC2)c2ccccc2)s1 (configuration not stated) | 12.7% |
| CCN1CCN(c2ncnc3sc(C(=O)NCCc4c[nH]c5ccc(Cl)cc45)c(C)c23)CC1 | -83.1% (active) |
| O=C(Cn1ncc2c(N3CCCC3)ncnc21)NCc1ccccc1 | 10.5% |
| CC1=NOC(C)(CNC(=O)c2csc(-c3cccs3)n2)C1 (configuration not stated) | -3.52% |
| COc1ccc(S(=O)(=O)Nc2ccc3c(c2)C(=O)N([C@@H](C)CO)C[C@H](C)[C@H](CN(C)Cc2ccc(C(F)(F)F)cc2)OCCCC[C@@H](C)O3)cc1 | -47% |
| COc1ccc(-c2cc(C)cnc2-n2cnnc2)cn1 | 4.46% |
| CC1(C)Cc2cc(-c3cncn3CCNC3CCS(=O)(=O)C3)ccc2O1 (configuration not stated) | 2.55% |
| CN(Cc1ccn[nH]1)C(=O)c1coc(COc2cccc(F)c2F)n1 | 6.91% |
| C[C@@H]1COCCN1c1cc(C2(S(C)(=O)=O)CC2)nc(-c2cccc3[nH]ccc23)n1 | -82.8% (active) |
| CN1CCC(NCCN(C)S(C)(=O)=O)CC1 | 12.1% |
| Cc1cc(-c2cc(C3CCN(C(=O)C4CC(=O)C4)C3)ccn2)ccc1F (configuration not stated) | 14.5% |

| Compound | activity change, negative = inhibition |
| --- | --- |
| Cc1ccc(N2CC3(CCN(C(=O)COc4ccccc4)C3)CC2=O)cc1 (configuration not stated) | -15.8% |
| Cc1nc2c(c(N3CCN(C(=O)c4ccccc4F)CC3)n1)CN(Cc1ccccc1)CC2 | -27.3% |
| COCCn1c(C(=O)NCCCN(C)C)cc2c1c1ccccc1n2C | -12.8% |
| COc1ccc(NC(=O)N2CCc3nc(-c4ccccc4)sc3C2)cc1OC | 32.4% |
| CC(C)Cn1ncc2c1NC(=O)CC2c1csc(-c2ccccc2)n1 (configuration not stated) | -98.9% (active) |
| C#C[C@]1(O)CC[C@H]2[C@@H]3CCC4=CC(=O)CC[C@@H]4[C@H]3CC[C@@]21CC | -81.4% (active) and -75.5% (active) |
| CC(C)(C)c1ccc(C(=O)NC(=S)Nc2ccc(N3CCCCC3)cc2)cc1 | -87.8% (active) |
| CCC(C)N(Cc1ccncc1)C(=O)Cc1nc(C)sc1C (configuration not stated) | 46% |
| Cc1ccccc1NC(=O)c1ccc2ccc(N3CCN(CC4CC4)CC3)n2c1 | 2.07% |
| CCN1CCO[C@H]2CN(S(=O)(=O)c3cccs3)CC[C@@H]2C1 | 1.58% |
| Cc1cc(C)cc(NC(=O)CN2C(=O)CCc3cc(S(=O)(=O)N4CCOCC4)ccc32)c1 | 24.4% |
| Oc1c(Cl)cc(Cl)c(Cl)c1Cc1c(O)c(Cl)cc(Cl)c1Cl | -85.3% (active) and -87.1% (active) and -96% (active) |
| CCCNS(=O)(=O)c1ccc(CCC(=O)N2CCCC2)cc1 | -8.43% |
| C=CCn1cc(-c2c(-c3ccccc3)ncn2CCc2ccccn2)cn1 | -1.4% |
| O=C(O)CSc1nnc(-c2ccn[nH]2)n1-c1ccccc1Cl | 55.4% |
| COCCC(=O)c1cc2c(s1)CCN2c1ccc(C)nn1 | 59.6% |
| Cc1noc(C[C@H]2C[C@@H]3CN(C(=O)c4ccco4)C[C@H]3O2)n1 | -25% |
| O=C(Cn1ncc2ccccc2c1=O)NCc1cc(Cl)c2c(c1)OCCCO2 | 23% |
| Cc1ccsc1C(=O)N1CCCC2(C1)Nc1cccnc1NC2=NC1CCCC1 (configuration not stated) | -22.8% |
| COCc1ccc(C(=O)Nc2ccc3nc(C)[nH]c3c2)o1 | -55.3% |
